Assays:
Assay in all cases: PBM binding z-score (relative to random genomic background probes); higher = stronger binding; sequences stand for … in GC…GCGATTGACAGCGTAGAATGAAGG
[1] = test system: PPARg:RXRa DBDmut IVT, anti-RXR (DBD mutation: RXRa K156A/R161A, NR concentration 270 nM, RXRa partner concentration 90 nM)
Summary of the method: (§1)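 Custom Agilent 4×180K protein-binding microarrays carried double-stranded probes. Their 34-nt variable regions held direct-repeat seeds, single-nucleotide variants, half-site ablations and random human genomic background sequences. Arrays were incubated 1 h with ligand-free nuclear receptor dimers in PBS pH 7.4, 2% milk, 0.02% Triton X-100, 1 mM DTT, 0.2 mg/mL BSA and 0.4 mg/ml salmon testes DNA. Antibodies against each partner (one per run) detected binding, and scanned fluorescence was regression-normalized. Binding z-scores use random background probes as reference.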

[2] = test system: PPARg:RXRa IVT, anti-PPARg (NR concentration 270 nM, RXRa partner concentration 90 nM)
Summary of the method: as §1

[3] = test system: PPARg DBDmut:RXRa IVT, anti-PPARg (DBD mutation: PPARg1 K132A/R137A, NR concentration 270 nM, RXRa partner concentration 90 nM)
Summary of the method: as §1

[4] = test system: PPARg DBDmut IVT, anti-PPARg (DBD mutation: PPARg1 K132A/R137A, NR concentration 270 nM)
Summary of the method: as §1

[5] = test system: PPARg homodimer (NR concentration 180 nM)
Summary of the method: as §1

[6] = test system: PXR:RXRa (NR concentration 270 nM, RXRa partner concentration 90 nM)
Summary of the method: as §1

[7] = test system: PXR homodimer (NR concentration 270 nM)
Summary of the method: as §1

[8] = test system: RARa:RXR (NR concentration 270 nM, RXRa partner concentration 90 nM)
Summary of the method: as §1

[9] = test system: RARa homodimer (NR concentration 270 nM)
Summary of the method: as §1

[10] = test system: RARb:RXRa (NR concentration 270 nM, RXRa partner concentration 90 nM)
Summary of the method: as §1

[11] = test system: RARb homodimer (NR concentration 270 nM)
Summary of the method: as §1

[12] = test system: RARg:RXRa (NR concentration 270 nM, RXRa partner concentration 90 nM)
Summary of the method: as §1

[13] = test system: RARg homodimer (NR concentration 270 nM)
Summary of the method: as §1

[14] = test system: RXRa DBDmut IVT, anti-RXR (DBD mutation: RXRa K156A/R161A, NR concentration 90 nM)
Summary of the method: as §1

[15] = test system: RXRa homodimer (NR concentration 180 nM)
Summary of the method: as §1

[16] = test system: THRa:RXRa (NR concentration 90 nM, RXRa partner concentration 90 nM)
Summary of the method: as §1

[17] = test system: THRa homodimer (NR concentration 90 nM)
Summary of the method: as §1

[18] = test system: VDR:RXRa (NR concentration 270 nM, RXRa partner concentration 90 nM)
Summary of the method: as §1

[19] = test system: VDR homodimer (NR concentration 270 nM)
Summary of the method: as §1

| Sequence | PBM binding z-score [1] | PBM binding z-score [2] | PBM binding z-score [3] | PBM binding z-score [4] | PBM binding z-score [5] | PBM binding z-score [6] | PBM binding z-score [7] | PBM binding z-score [8] | PBM binding z-score [9] | PBM binding z-score [10] | PBM binding z-score [11] | PBM binding z-score [12] | PBM binding z-score [13] | PBM binding z-score [14] | PBM binding z-score [15] | PBM binding z-score [16] | PBM binding z-score [17] | PBM binding z-score [18] | PBM binding z-score [19] |
| --- | --- | --- | --- | --- | --- | --- | --- | --- | --- | --- | --- | --- | --- | --- | --- | --- | --- | --- | --- |
| CCTATTAGTTGACCACAAGGGCAACCGAAGCTCG | 0.687 | 0.913 | 0.619 | 0.658 | 1.46 | 0.841 | 1 | 0.762 | 1.46 | 1.49 | 1.95 | 1.15 | 1.01 | 0.553 | 0.829 | 1.23 | 0.878 | 0.807 | 1.01 |
| CCTAGCTGGCCAATCTGGGTCACTCAAGGCTTGA | 3.93 | 4.25 | -0.85 | -1.11 | -0.162 | 0.708 | -0.934 | 1.02 | -1.02 | 1.09 | 1.72 | 0.659 | 0.818 | -0.0999 | 0.716 | 2.69 | 0.234 | 0.147 | -0.441 |
| CGACCGAGGGCATGAGTTGATAGCAAATGCCGAT | 0.432 | 0.376 | -0.421 | -0.612 | 0.0239 | 0.48 | -0.327 | 0.539 | -0.74 | 2.11 | 0.812 | 1.35 | 1.89 | 1.81 | 0.547 | 1.01 | -0.126 | 1.3 | 1.48 |
| TTACCAAGGTGAACGTCGTTGATCCCTCTGTAGA | 2.54 | 3.17 | 0.0811 | 1.09 | 0.021 | 0.627 | -0.305 | 1.26 | -0.00319 | 1.77 | 0.909 | 0.602 | 0.629 | -0.298 | 1.19 | 2.32 | 0.991 | 0.322 | -0.626 |
| TGAATGAGGTTAAAGATCAGTGAACGTGGCGTCG | 2.37 | 3.44 | 0.722 | 0.242 | 1.24 | 2.01 | 0.152 | 3.08 | -0.0565 | 2.09 | 0.903 | 2.48 | 1.37 | 1.33 | 3.74 | 2.58 | 0.429 | 1.62 | 0.435 |
| AATACAGGGTCATCGTAGGCAAGAGTACGCACAG | 2.91 | 4.3 | 1.57 | 1.49 | 4.01 | 4.55 | 0.721 | 5.8 | 1.82 | 4.46 | 3.24 | 5.6 | 5.07 | 3.51 | 6.7 | 4.16 | 1.5 | 5.23 | 3.96 |
| ACTAGCAGGCGAAGGGTCACTCAAGATTAGTCCG | -0.0679 | 2.22 | -0.671 | -0.597 | 1.88 | 2.32 | -0.24 | 3.29 | -0.0684 | 3.31 | 3.34 | 3.45 | 3.42 | 0.405 | 3.49 | 2.32 | -0.224 | 2.23 | 0.989 |
| CCAGACAGTTGAGAAGGTAACTCAGCCTCGATTA | 0.0699 | -0.312 | 0.611 | -0.051 | 1.22 | 0.00076 | 0.294 | 0.392 | 1.27 | 0.189 | 0.381 | 0.25 | 0.293 | 0.456 | 0.203 | 0.25 | 0.485 | 0.251 | 0.252 |
| CGAACTAGGTCATGCAGGACAGTGAATACATTGA | 8.05 | 8.18 | 3.1 | 1.2 | 1.1 | 1.34 | 0.687 | 1.97 | 0.243 | 3.92 | 2.8 | 3.87 | 4.66 | 1.87 | 2.67 | 2.96 | 1.35 | 4.23 | 1.31 |
| ATCTCTAGGTAAAGTTCAGTGACAGATCGATAGA | 2.61 | 2.57 | 1.53 | 2.1 | 2.05 | 2.12 | 2.52 | 1.43 | 2.08 | 2.75 | 2.63 | 1.99 | 2.63 | 1.51 | 1.39 | 1.31 | 0.436 | 1.63 | 2.61 |
| TCGAGTAGGTTCCCAATGGGGCATTCAGCTTTCT | 0.883 | 0.261 | -1.28 | -1.09 | -0.805 | -0.411 | -1.24 | -0.343 | -1.9 | -0.327 | -0.191 | -0.766 | -0.954 | 0.269 | -0.493 | -0.435 | -0.628 | -0.37 | -1.15 |
| AAAACGAGGGCACGCTGAGTTGATAGCAGAGTAG | 5.62 | 5.01 | -0.17 | 0.145 | 0.283 | 1.5 | 0.139 | 0.828 | -0.23 | 2.65 | 1.08 | 2.13 | 2.34 | 2.08 | 1.62 | 1.94 | 0.0518 | 2.53 | 2.26 |
| GCGACTGGGACAAAGCAGGTTACCATAAGGTTGG | 2.44 | 1.83 | -0.413 | -1.3 | 0.0292 | 0.0506 | -0.224 | 0.493 | -0.37 | 0.0729 | 0.587 | 0.308 | 0.367 | -0.523 | 0.419 | 1.59 | 0.162 | -0.0797 | -0.161 |
| CGTCAAAGTTCAACTAAGGTAATGTAAAGCACGC | 0.526 | 2.28 | 0.986 | 1.3 | 3.39 | 5.58 | 3.59 | 4.17 | 1.99 | 5.18 | 4.29 | 5.86 | 6.53 | 4.51 | 5.18 | 5.18 | 1.31 | 4.8 | 3.69 |
| CCGAGTAGGTTATGGGGCAGTCAGGCAACGGTGA | 2.72 | 3.05 | -0.267 | -0.985 | 0.752 | -0.312 | 0.274 | -0.198 | 0.265 | 0.933 | 0.983 | 0.587 | 0.165 | -0.557 | 0.291 | 0.277 | -0.143 | -0.397 | -0.221 |

Source: the supplement of paper PMC6555819
